Assay outcomes (PubChem BioAssay)
Rows were chosen to be rich in hits. Some 7.5% of all compounds tested hit in one or more screens of this group.
Rab9 prom act – qHTS Assay for Rab9 Promoter Activators; AID 485297, 2010; Huh7 Rab9 promoter-luciferase reporter, luminescence, 24 h; Potency, µM (series often up to 9.22 µM), inactives show top-dose activation, negative = inhibition, hits mostly activators; 320,000 compounds, 2.8% hits; also: % of control where 0% means no effect; nearly all actives have a fitted effect of over 60% in size
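Steps: seed 1500 Huh7 Rab9-luc cells per well, rest 2 h at 37 °C; add compound in DMSO; incubate 24 h; add luciferase reagent, 10 min ambient; read luminescence.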
ELG1 genotox – qHTS screen for small molecules that induce genotoxicity in human embryonic kidney (HEK293T) cells expressing luciferase-tagged ELG1; HEK293T ELG1-luciferase reporter, luminescence, 16 h; Potency, µM (doses to about 46 µM), inactives show at the highest dose activity change, positive = activation, most hits filed as activators; 330,000 compounds, 1.3% hits; also: % of control where 0% means no effect; nearly all actives have a fitted effect of over 60% in size
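Cells (2,000/well) expressing the ELG1-luciferase fusion are dosed by pin tool and kept 16 hr at 37 °C, 5% CO2. Signal comes from ONE-Glo luciferase reagent after 30 min at room temperature.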
KinaseGlo FLuc – Counterscreen for Luciferase (Kinase-Glo TM) Inhibition; Potency, µM (doses to about 38.3 µM), inactives show at the highest dose activity change, negative = inhibition, hits mostly inhibitors; Kinase-Glo luciferase, ATP luminescence, 8 min; AID 1379, 2008; Luciferin 4-monooxygenase (Photuris pensylvanica), Q27757; 200,000 compounds, 0.28% hits; also: % is scaled to controls: 0 for no effect and ±100 for the full control effect; nearly all actives have a fitted effect of over 60% in size
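Kinase-Glo luciferase light output from ATP and luciferin was measured with 10 uM ATP, within the enzyme's linear range. Buffer: 50 mM imidazole pH 7.2, 50 mM KCl, 7 mM MgCl2, 0.01% Tween 20, 0.05% BSA; luminescence read after 8 min at ambient temperature.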
FLuc counter – qHTS profiling assay for firefly luciferase inhibitor/activator using purifed enzyme and Km concentrations of substrates (counterscreen for miR-21 project). Luciferin 4-monooxygenase (Photinus pyralis), P08659. purified FLuc, Km substrates, luminescence inhibition. Potency, µM (series often up to 57.5 µM), without a hit: top-dose activity change, negative = inhibition, most hits filed as inhibitors. 360,000 compounds, 6.9% hits. AID 588342, 2011;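 also: plate controls were vehicle for no effect and reference inhibitor for full effect; nearly all actives have a fitted effect of over 55% in size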
Target sequence (P08659 whole entry, looked up): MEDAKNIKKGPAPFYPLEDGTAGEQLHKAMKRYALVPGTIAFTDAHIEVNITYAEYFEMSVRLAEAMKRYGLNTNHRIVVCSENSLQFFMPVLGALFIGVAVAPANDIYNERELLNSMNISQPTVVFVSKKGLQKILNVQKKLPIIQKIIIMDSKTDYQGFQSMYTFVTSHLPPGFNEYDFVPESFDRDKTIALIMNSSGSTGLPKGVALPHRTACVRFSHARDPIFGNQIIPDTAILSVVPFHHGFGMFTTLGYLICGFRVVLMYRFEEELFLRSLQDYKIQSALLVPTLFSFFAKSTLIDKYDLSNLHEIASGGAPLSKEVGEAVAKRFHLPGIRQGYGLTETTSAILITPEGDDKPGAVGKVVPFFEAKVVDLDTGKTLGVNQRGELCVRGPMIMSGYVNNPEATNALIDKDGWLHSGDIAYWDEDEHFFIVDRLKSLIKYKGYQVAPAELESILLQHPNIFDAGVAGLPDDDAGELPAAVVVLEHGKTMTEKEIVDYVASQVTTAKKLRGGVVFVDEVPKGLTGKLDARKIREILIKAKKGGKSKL
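Purified P. pyralis luciferase, 10 nM final, with Km-level 10 uM D-luciferin and 10 uM ATP in 50 mM Tris acetate pH 7.5, 10 mM Mg acetate, 0.01% Tween-20, 0.05% BSA; 6-point qHTS titration about 60 µM downward; luminescence read.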
NPC1 promoter act – qHTS Assay for NPC1 Promoter Activators; Huh7 NPC1 promoter luciferase reporter, 24 h; Potency, µM (titrated, usually from 9.22 µM), inactives show at the highest dose activation, actives largely listed as activators; 320,000 compounds, 2.4% hits; AID 485313, 2010; also: % of control where 0% means no effect; nearly all actives have a fitted effect of over 60% in size
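Quantitative HTS used a cell-based reporter: Huh7 cells stably bearing the NPC1 promoter upstream of luciferase were treated with compounds for 24 h, and promoter activation was read as luminescence.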
SMN2 splice up – qHTS Assay for Enhancers of SMN2 Splice Variant Expression | HEK293 SMN2-luciferase splicing reporter, luminescence, 30-36 h | Potency, µM (doses to about 46.1 µM), for inactives: at the top dose activity change, positive = activation, most hits filed as activators | 210,000 compounds, 2.8% hits | AID 1458, 2008; also: % of control where 0% means no effect; nearly all actives have a fitted effect of over 55% in size
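HEK293 cells carry an SMN2 […]–luciferase reporter in which exon 7 inclusion puts luciferase in frame. Cells were plated 10-12 h before compound addition, then incubated 30-36 h at 37C. ONE-Glo luminescence was read; sodium butyrate at 4.5 mM final served as control.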
* marks the source's active call; other numbers are inactive results; [ ] = dose if it differs, or a comment. Calls follow the shape of the dose curve; as a rule, active = well fitted curve in the direction sought with a large enough effect; inconclusive = small, poorly fitted or top-dose-only effect, or another doubt; inactive = no such curve, though single readings can be large; an effect the other way counts as inactive or inconclusive. Potency is read from the fitted curve at half-maximal effect.

Results for Cc1ccc(-c2cc(-c3cccs3)[nH]n2)c(O)c1 ?
Rab9 prom act: 3%; ELG1 genotox: 4.1µM*; KinaseGlo FLuc: 0%; FLuc counter: 6.7µM*; NPC1 promoter act: 3%; SMN2 splice up: 47%

What do the screens show for `COc1ccc(N2C(=S)NC3N2C(=S)NC3(C)c2ccccc2)cc1` (centres undefined)?
Rab9 prom act: 4µM*; ELG1 genotox: inconclusive; KinaseGlo FLuc: 4%; FLuc counter: inconclusive; NPC1 promoter act: 29%; SMN2 splice up: inconclusive

What do the screens show for `O=C(/C=C\c1ccccc1OC(=O)c1ccccc1F)c1cc2ccccc2o1`?
Rab9 prom act: inconclusive; ELG1 genotox: 16µM*; KinaseGlo FLuc: -2%; FLuc counter: 2.1µM*; NPC1 promoter act: inconclusive; SMN2 splice up: -117%

Results for CC(C)[C@@H](N)C(=O)N/N=C/c1ccc2ncccc2c1 ?
Rab9 prom act: -1%; ELG1 genotox: -1%; FLuc counter: inconclusive; NPC1 promoter act: 2%

Results for Cc1cc(=O)n2[nH]c(-c3ccccc3Cl)cc2n1 ?
Rab9 prom act: 8%; ELG1 genotox: -1%; KinaseGlo FLuc: 0%; FLuc counter: 24µM*; NPC1 promoter act: 2%; SMN2 splice up: -14%

How did N/C(=N\OC(=O)c1ccc(Cl)cc1Cl)c1cccnc1 do in these assays?
Rab9 prom act: 1.6µM*; ELG1 genotox: 2.6µM*; KinaseGlo FLuc: -12%; FLuc counter: 1.2µM*; NPC1 promoter act: 1.4µM*

Results for Cc1ccc(-c2nn(-c3cccc(F)c3)cc2CN2CCN(c3ccccn3)CC2)o1 ?
Rab9 prom act: -16%; ELG1 genotox: -9%; KinaseGlo FLuc: 0%; FLuc counter: inconclusive; NPC1 promoter act: -1%

How did Oc1ccc(Nc2nc(-c3ccc4ccccc4c3)cs2)cc1 do in these assays?
Rab9 prom act: inconclusive; ELG1 genotox: inconclusive; KinaseGlo FLuc: -3%; FLuc counter: 1.1µM*; NPC1 promoter act: inconclusive; SMN2 splice up: 25%

Results for O=C(N/N=C/c1ccc[nH]1)c1cc2ccccc2cc1O ?
Rab9 prom act: 9%; ELG1 genotox: 25%; FLuc counter: 6.7µM*; NPC1 promoter act: 9%

Results for O=C(c1cc(-c2ccc(O)cc2)on1)N1CCN(c2ccccc2)CC1 ?
Rab9 prom act: 7%; ELG1 genotox: -14%; FLuc counter: inconclusive; NPC1 promoter act: -1%; SMN2 splice up: -18%

Results for COc1ccc(Br)cc1S(=O)(=O)Nc1cc(-c2cn3ccccc3n2)ccc1C ?
FLuc counter: inconclusive; SMN2 splice up: -3%

How did C/C(=N\NC(=O)c1cc2c(s1)CCC(C)C2)c1ccc[nH]1 (centres undefined) do in these assays?
Rab9 prom act: 1.6µM*; ELG1 genotox: inconclusive; FLuc counter: 0.76µM*; NPC1 promoter act: 1.8µM*

What do the screens show for `CC1CCN(S(=O)(=O)c2cc(F)ccc2CN2C(=O)c3cccnc3C2=O)CC1`?
Rab9 prom act: -1%; ELG1 genotox: 0%; FLuc counter: -3%; NPC1 promoter act: -4%

Results for COCCN(CCOC)c1ncnc2c1cnn2-c1ccc(Cl)cc1 ?
Rab9 prom act: inconclusive; ELG1 genotox: 10µM*; KinaseGlo FLuc: -2%; FLuc counter: 15µM*; NPC1 promoter act: inconclusive; SMN2 splice up: inconclusive

Results for Cc1ccc(OCc2nc(-c3ccccc3)no2)c(C)c1 ?
Rab9 prom act: 2.2µM*; ELG1 genotox: 3.2µM*; KinaseGlo FLuc: -2%; FLuc counter: 3µM*; NPC1 promoter act: 2.2µM*; SMN2 splice up: 10µM*

What do the screens show for `CN(CC(=O)Nc1ccc(F)cc1)C(=O)c1ccc2ccccc2n1`?
Rab9 prom act: -1%; ELG1 genotox: 1%; FLuc counter: -2%; NPC1 promoter act: -3%

What do the screens show for `Oc1c(C=Nc2cccc3cccnc23)sc2ccccc12`?
Rab9 prom act: -20%; ELG1 genotox: 3.3µM*; KinaseGlo FLuc: 10µM*; FLuc counter: 0.38µM*; NPC1 promoter act: -4%; SMN2 splice up: -6%

Results for COc1cccc(-c2nc3ccccc3s2)c1O ?
Rab9 prom act: inconclusive; ELG1 genotox: 1.5µM*; KinaseGlo FLuc: -12%; FLuc counter: 0.34µM*; NPC1 promoter act: inconclusive; SMN2 splice up: 7.1µM*

Results for O=C(COc1ccc(Cl)cc1Cl)Nc1cccnc1 ?
Rab9 prom act: -5%; ELG1 genotox: inconclusive; KinaseGlo FLuc: -3%; FLuc counter: 6.7µM*; NPC1 promoter act: 18%; SMN2 splice up: -9%

What do the screens show for `COc1ccc(S(=O)(=O)Nc2ccc3c(c2)C(=O)N([C@H](C)CO)C[C@H](C)[C@@H](CN(C)C(=O)Nc2ccc(C(F)(F)F)cc2)O3)cc1`?
ELG1 genotox: 2%

Results for COC(=O)c1cccc(NC(=O)c2cc3sccc3n2C)c1 ?
Rab9 prom act: 1.8µM*; ELG1 genotox: inconclusive; KinaseGlo FLuc: 1%; FLuc counter: 15µM*; NPC1 promoter act: 1.3µM*; SMN2 splice up: 11µM*

What do the screens show for `CC(=O)Nc1cccc(C(=O)N/N=C/c2c[nH]c3ccccc23)c1`?
Rab9 prom act: 23%; ELG1 genotox: 4%; FLuc counter: 15µM*; NPC1 promoter act: 28%

How did Cc1cccc(NC(=O)Nc2ccc(S(=O)(=O)Nc3onc(C)c3C)cc2)c1 do in these assays?
Rab9 prom act: inconclusive; ELG1 genotox: 3%; FLuc counter: 17µM*; NPC1 promoter act: 23%

How did Cc1cccc(NC(=O)c2snc3c(=O)[nH]cnc23)c1 do in these assays?
Rab9 prom act: 3%; ELG1 genotox: -2%; KinaseGlo FLuc: -5%; FLuc counter: 0%; NPC1 promoter act: -2%; SMN2 splice up: -11%

How did CC(C)C(=O)NC(c1ccco1)c1ccc2cccnc2c1O (centres undefined) do in these assays?
Rab9 prom act: -29%; ELG1 genotox: -27%; KinaseGlo FLuc: 5%; FLuc counter: -2%; NPC1 promoter act: -31%; SMN2 splice up: -100%

How did O=C(O)[C@H]1CCCC[C@@H]1C(=O)Nc1nc2ccccc2[nH]1 do in these assays?
KinaseGlo FLuc: -4%[7.66 µM]; SMN2 splice up: -6%[9.22 µM]

What do the screens show for `CC(C)(C)n1cnc2cc(NC(=O)c3ccco3)ccc21`?
Rab9 prom act: 0.71µM*; ELG1 genotox: inconclusive; FLuc counter: 9.5µM*; NPC1 promoter act: 0.28µM*

Results for CCN=c1scc(-c2ccco2)n1/N=C/c1ccc(O)cc1 ?
Rab9 prom act: inconclusive; ELG1 genotox: 12µM*; KinaseGlo FLuc: 4%; FLuc counter: 6.7µM*; NPC1 promoter act: inconclusive; SMN2 splice up: inconclusive
